Consider 40 compounds from PubChem BioAssay (NCI).

This is part of a sample that, as a whole, favours compounds with a hit. Of some 83,000 tested, about 20% had one in any assay.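 Each cell line was grown in a 96-well plate and treated with one concentration of compound for 48 hours. Values below 10 were considered active.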 Unmarked numbers belong to inactive results. The source made the active and inactive calls.

This test concerns OVCAR-5 ovarian. Put plainly: NCI-60 one-dose screen, 48 h (100 = growth as untreated, 0 = no growth, -100 = all killed). Particulars: 10 µM. As for the experimental part:
Growth inhibition of the OVCAR-5 human tumor cell line is measured as a screen for anti-cancer activity. Cells are grown in 96 well plates and exposed to the test compound for 48 hours. Compounds are tested at a single concentration, which is 10^-5 M for most compounds. The reported endpoint is percent growth (GI% or GIPRCNT), where numbers from 0 - 100% represent growth inhibition, and numbers from -100% - 0 represent cell death. For example, a value of 40 represents 60% growth inhibition. A value of 0 means no net growth occurred over the course of the experiment. A value of -40 indicates 40% of cells at the beginning of the experiment died by the end of the experiment. A value of -100 means all cells are dead at the end of the experiment.
NCI-60 Human Tumor Cell Lines Screen was performed using the standard one-dose NCI protocol, which is described in more detail at https://dtp.cancer.gov/discovery_development/nci-60/default.htm.
Compounds with GIPRCNT values below 10 were considered active. Activity score was based on GIPRCNT using the following formula: […]
Score is 0 for GIPRCNT values of 100 or above, 50 for GIPRCNT values of 0, and 100 for GIPRCNT values of -100.
Take `O=C1/C(=C/c2ccc(O)cc2)Oc2ccc(Cl)cc21`: the growth is 106%. Consider `O=C(CCCC(=O)N/N=C/c1cc(Cl)ccc1O)N/N=C\c1cc(Cl)ccc1O`, for which the growth was 67.4%.

For the compound `CCN1CCOC1C(C)C` (stereo not given), the growth is 99.2%.

Take `COc1cccc(C(=O)N(c2ccc(F)c(F)c2)C(C(=O)NC(C)(C)C)c2cc3c(C)cc(C)cc3nc2Cl)c1` (stereo not given): the growth was 86.5%. `Nc1ncc(-c2ccc(C(F)(F)F)cc2)c(NC2CCCCCC2)n1`: the growth was 53%. Then `O=S(=O)(NCl)c1ccccc1`, with 110%. The result for `COc1ccc(-c2nc(-c3nc4ccc(C)cc4[nH]3)c3ccccn23)cc1` reads 88.5%; that for `Cc1ccc(-c2cc(C(=O)Nc3ccc(S(=O)(=O)N4CCCCC4)cc3)[nH]n2)c(O)c1`, 73.8%. For the compound `CC(C)C[C@H](NC(=O)Cn1ccc2ccccc2c1=O)B(O)O`, the growth was 76.9%. `O=[N+]([O-])c1ccc2c(c1)Cc1cc(I)ccc1-2`: the growth is 97%. In the case of `COCCOC(=O)NC(=O)Nc1ccc(C(=O)c2ccc(Cl)cc2)cc1`, the growth is 90.7%. Consider `COc1cc(Cn2c(-c3ccccc3)cc3c2-c2oncc2CC3)cc(OC)c1`, for which the growth was 42.6%. `Cn1c([N+](=O)[O-])cnc1/C=C1\Oc2ccc(Br)cc2C1=O`: the growth was -19.1% (active). On to `N#CCC1CCCC1`, for which the growth was 105%.

For the compound `CCOC(=O)C(CCC1=NC(C)(C)CC(C)O1)C(=O)OCC` (stereo not given), the growth is 62.5%. Then `CCCCCCCCCCCCCCCC(=O)N1CCN(C)CC1`, with 86.3%; and `O=C(O)CNS(=O)(=O)c1ccc(OCCOc2ccc(S(=O)(=O)NCC(=O)O)cc2)cc1`, with 104%; and `COC(=O)c1cnc2c(c1)Oc1ccccc1-c1ccnn1-2`, with 108%. With `CN(C)c1ccc2cc(-c3cc4c(oc3=O)-c3ccccc3OC4O)c(=O)oc2c1` (stereo not given), the growth was -9.51% (active). Consider `CCOc1ccc2c(c1)CC[C@@H]1[C@@H]2CC[C@]2(C)[C@@H](O)[C@@H](O)C[C@@H]12`, for which the growth was 95.7%. For the compound `O=C(C=P(c1ccccc1)(c1ccccc1)c1ccccc1)c1ccc(Br)cc1`, the growth is 104%. Then `O/N=C1\CCC2CCCCC2C1` (stereo not given), with 104%.

Take `C[C@@H]1C(=O)N(C[C@H](Cc2ccccc2)NC(=O)OCc2ccccc2)[C@]1(Cc1ccccc1)C(=O)OCc1ccccc1`: the growth is 65.8%. For `C#C[C@]1(O)CC[C@H]2[C@@H]3CC[C@H]4CC(F)(F)CC[C@]4(C)[C@H]3CC[C@@]21C`, the growth is 88.5%. Take `CCN(CC)CC(O)Cc1ccc(OC)cc1` (stereo not given): the growth is 106%. As to `N=C(N)c1ccc(-c2ccc(-c3cccs3)s2)nc1`, the growth was 62.5%. Take `FC(F)(F)c1ccc(-c2cnc(Cl)nc2NCc2cc(C(F)(F)F)cc(C(F)(F)F)c2)cc1`: the growth was 35.2%.

For the compound `CC(C)OCc1cc(CN2CCN(c3cccc(Cl)c3)CC2)c(O)c2ncccc12`, the growth is 38.3%. `N#Cc1ncc(-c2cc(F)ccc2F)c(NC2CCCCCC2)n1`: the growth was 98.9%. As for `O=C1/C(=C/c2ccc(O)cc2)CSc2ccc(Cl)cc21`, the growth was 95.2%. Regarding `CCCc1c(C)nc2scc(-c3ccc(Cl)cc3)n2c1=O`, the growth is 104%. Then `Clc1cc(Cl)c(Cl)c(-c2nc(-c3cccnc3)cs2)c1`, with 79.6%; and `CCc1ccc(-c2nnc(COc3ccc(-c4nc5ccc(C)cc5[nH]4)cc3OC)o2)cc1`, with 92.4%; and `Cc1ccc(NS(=O)(=O)c2ccccc2)c(NS(=O)(=O)c2ccccc2)c1`, with 104%. Consider `COc1c(-c2c3sc(=O)[nH]c3nc3c2c(=O)[nH]n3C(C)C)cc2c(c1OC)OCO2`, for which the growth is 96.7%. In the case of `O=C1/C(=C/c2cccs2)CCC/C1=C\c1cccs1`, the growth was 79.5%. Then `COc1ccc(C(=O)n2nc(CC(=O)NCc3ccccc3)nc2N)cc1`, with 113%. For the compound `COC(=O)c1ccc(Cn2ccc(=O)[nH]c2=O)cc1`, the growth is 104%. For the compound `COc1cc(-c2c(C#N)c(N)n3c(nc4ccccc43)c2C#N)cc(Br)c1OC`, the growth is 68.9%. Consider `CNC(=O)c1cc(Oc2ccc(NC(=O)Nc3ccc(Cl)c(OC4CCCCC4)c3)c(F)c2)ccn1`, for which the growth is 88.8%.
